{"source": "PubChem BioAssay (NCATS)", "note": "Several values for one entry are separate records, joined by “and”; a condition that tells them apart may be missing. Equal entries are not always repeated. Inconclusive results are not listed. Activity calls are given as the source filed them. Calls follow the shape of the dose curve; as a rule, active = well fitted curve in the direction sought with a large enough effect; inconclusive = small, poorly fitted or top-dose-only effect, or another doubt; inactive = no such curve, though single readings can be large; an effect the other way counts as inactive or inconclusive. % is scaled to controls: 0 for no effect and ±100 for the full control effect; potency is read from the fitted curve at half-maximal effect."}
{"test": "qHTS of pediatric cancer cell lines to identify multiple opportunities for drug repurposing: Confirmatory screen for DAOY cells (AID 1347114); also: nearly all actives have a fitted effect of over 65% in size", "conditions": "DAOY medulloblastoma cells viability, cytotoxicity qHTS; series mostly up to 45.9 µM; activity change, negative = cytotoxic: at the top concentration", "how_it_was_run": "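Viability measured as metabolically active cells via CellTiter-Glo luminescence following 48 hours of compound exposure, 11-point dilutions in confirmatory testing. 500-1,000 cells/well plated 5 hours before dosing; controls were DMSO and 2.3 µM bortezomib.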"}
{"smiles": "N[C@@H](Cc1ccc(N(CCCl)CCCl)cc1)C(=O)O", "Potency": "23.3 µM (active)"}
{"smiles": "C[C@H]1O[C@@H](O[C@H]2[C@@H](O)C[C@H](O[C@H]3[C@@H](O)C[C@H](O[C@H]4CC[C@@]5(C)[C@H](CC[C@@H]6[C@@H]5CC[C@]5(C)[C@@H](C7=CC(=O)OC7)CC[C@]65O)C4)O[C@@H]3C)O[C@@H]2C)C[C@H](O)[C@@H]1O", "Potency": "0.0657 µM (active)"}
{"smiles": "O=P1(NCCCl)OCCCN1CCCl", "note": "(configuration not stated)", "activity change, negative = cytotoxic": "0% (inactive)"}
{"smiles": "CC(C)CC(N(C)C)C1(c2ccc(Cl)cc2)CCC1", "note": "(configuration not stated)", "activity change, negative = cytotoxic": "5.85% (inactive)"}
{"smiles": "C[C@@H]1O[C@@H](O[C@H]2C[C@@H](O)[C@]3(CO)[C@H]4[C@H](O)C[C@]5(C)[C@@H](C6=CC(=O)OC6)CC[C@]5(O)[C@@H]4CC[C@]3(O)C2)[C@H](O)[C@H](O)[C@H]1O", "Potency": "73.7 nM (active) and 56.2 nM (active)"}
{"smiles": "C[C@@H]1[C@@H](C(=O)C[C@H]2O[C@@H]3O[C@]4(C)CC[C@@H]5[C@H](C)CC[C@@H]([C@H]2C)[C@@]35OO4)O[C@@H]2O[C@]3(C)CC[C@H]4[C@H](C)CC[C@@H]1[C@@]24OO3", "activity change, negative = cytotoxic": "-11.5% (inactive)"}
{"smiles": "O=c1[nH]c2ccccc2n1CCCN1CCC(n2c(=O)[nH]c3cc(Cl)ccc32)CC1", "Potency": "23.3 µM (active)"}
{"smiles": "C[C@@H]1[C@@H](CC(C[C@H]2O[C@@H]3O[C@]4(C)CC[C@@H]5[C@H](C)CC[C@@H]([C@H]2C)[C@@]35OO4)C[S+](=O)([O-])c2ccc(COC(=O)N(C)C)cc2)O[C@@H]2O[C@]3(C)CC[C@H]4[C@H](C)CC[C@@H]1[C@@]24OO3", "note": "(some centres not stated)", "Potency": "1.04 µM (active)"}
{"smiles": "Cc1sc2c(c1C)C(c1ccc(Cl)cc1)=N[C@@H](CC(=O)OC(C)(C)C)c1nnc(C)n1-2", "activity change, negative = cytotoxic": "-12.3% (inactive)"}
{"test": "qHTS of pediatric cancer cell lines to identify multiple opportunities for drug repurposing: Confirmatory screen for NB-EBc1 cells (AID 1347115);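 also: cells exposed to compound for 48 h before the viability read; nearly all actives have a fitted effect of over 45% in size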", "conditions": "NB-EBc1 neuroblastoma cells, viability (cytotoxicity); series mostly up to 45.9 µM; activity change, negative = cytotoxic: at the top concentration", "description": "Drug repurposing or repositioning has been offered as a strategy for drug development in oncology programs. This approach has special potential for childhood cancers and other rare or orphan diseases, where the expected return on new drug development has been a disincentive to pharmaceuticals.\nIn this project we exploit the poly-pharmacology of drugs to discover new indications via phenotypic screening of a panel of 19 well-characterized cell lines derived from solid tumors seen in children and adolescents. The goal is to identify approved drugs with previously unrecognized anticancer properties that has the potential to reveal new mechanisms and biological processes involved in carcinogenesis or drug resistance. We employed a titration-based paradigm (quantitative high-throughput screening or qHTS), where all compounds were tested at multiple concentrations for their effect on cell viability. Concentration-response curves (CRCs) were derived directly from the primary screen, and both potency and efficacy values were used to identify compounds with robust bioactivity profiles. We screened the NIH Chemical Genomics Center (NCGC) Pharmaceutical Collection (NPC) and Mechanism Interrogation Plate (MIPE) small molecule collections of approved and investigational compounds against these cell lines; and measured metabolically active cells after 48 hours of compound treatment as a proxy for cell viability.\nAssay Submitter: Nathalia J. Martinez, National Center for Advancing Translational Sciences, National Institutes of Health, Rockville, MD, USA; email: natalia.martinez@nih.gov\n[1] Shen, M et al. Quantitative high-throughput phenotypic screening of pediatric cancer cell lines identifies multiple opportunities for drug repurposing. Oncotarget 2017 Dec 19;9(4):4758-4772. PMID 29435139.\nThe cells were obtained from University of North Carolina (UNC), Pediatric Preclinical Testing Program (PPT), and Coriell Institute (CI).\nqHTS cell viability assay:\nCells were assayed in growth media at a density of 500-1,000 cells/well. Five microliters of cells were dispensed into 1,536-well, white, solid-bottom, TC-treated plates (Greiner Bio One) using a multidrop dispenser and incubated at 37 degrees C, 5% CO2, under a humidified atmosphere for 5 hours. Twenty-three nanoliters of compounds and controls (neutral control DMSO or positive control bortezomib at final concentration of 2.3 µM) were subsequently transferred by Kalypsys pintool. For primary screens, the MIPE collection was tested at 11-point dilutions (final concentrations range from 0.78 nM to 46 µM) and the NPC collection at 8-point dilutions (final concentrations range from 0.59 nM to 46 µM). Compounds tested in follow-up screens were assayed at 11-point dilutions. Cells were incubated for 48 hours, followed by addition of 3 µL of CellTiter-Glo (Promega). After a 15 min incubation at room temperature, samples were analyzed for luminescence intensity using a ViewLux High-throughput CCD imager equipped with clear filters."}
{"smiles": "N[C@@H](Cc1ccc(N(CCCl)CCCl)cc1)C(=O)O", "Potency": "5.85 µM (active)"}
{"smiles": "COC[C@@H](NC(C)=O)C(=O)NCc1ccccc1", "activity change, negative = cytotoxic": "1.52% (inactive)"}
{"smiles": "C=C(C)[C@H]1Cc2c(ccc3c2O[C@@H]2COc4cc(OC)c(OC)cc4[C@@H]2C3=O)O1", "Potency": "0.293 µM (active)"}
{"smiles": "O=P1(NCCCl)OCCCN1CCCl", "note": "(configuration not stated)", "activity change, negative = cytotoxic": "-1.73% (inactive)"}
{"smiles": "CC(C)CC(N(C)C)C1(c2ccc(Cl)cc2)CCC1", "note": "(configuration not stated)", "activity change, negative = cytotoxic": "-28.1% (inactive)"}
{"smiles": "Cn1c(CCCC(=O)O)nc2cc(N(CCCl)CCCl)ccc21", "Potency": "13.1 µM (active)"}
{"smiles": "O=c1[nH]c2ccccc2n1CCCN1CCC(n2c(=O)[nH]c3cc(Cl)ccc32)CC1", "Potency": "16.5 µM (active)"}
{"smiles": "C[C@@H]1[C@@H](CC(C[C@H]2O[C@@H]3O[C@]4(C)CC[C@@H]5[C@H](C)CC[C@@H]([C@H]2C)[C@@]35OO4)C[S+](=O)([O-])c2ccc(COC(=O)N(C)C)cc2)O[C@@H]2O[C@]3(C)CC[C@H]4[C@H](C)CC[C@@H]1[C@@]24OO3", "note": "(some centres not stated)", "Potency": "0.928 µM (active)"}
